Drawing on ChEMBL document CHEMBL4296182, “CO-ADD screening of NIH NCI Diversity Set V”, this text covers Inhibition for seven compounds.

Molecules are shown by their SMILES. For part of these data: Entries with a potency or affinity are not part of this list.

One may read the Inhibition as the drop in the measured response relative to a control, in per cent.

One test concerns Staphylococcus aureus. The experiment in a line: Antibacterial activity against Staphylococcus aureus MRSA ATCC 43300 (CO-ADD:GP_020); MIC in CAMBH media using NBS plates, by Resazurin F(560/590). Type of test: functional. Conditions: Concentration 20 uM, ASSAY_TEST Inhibition of Bacterial Growth, detection method Resazurin, Fluorescence (ex560/em590), MEDIA CAMHB, plate type 384well, CORNING #3640, time 18 hr. Background: The colour change of resazurin is a common sign of viable cells or microbes.

The test system of another test is Acinetobacter baumannii. As to the kind of experiment: Antibacterial activity against Acinetobacter baumannii ATCC 19606 (CO-ADD:GN_034); MIC in CAMBH media using NBS plates, by Resazurin F(560/590). In kind it is functional. The settings on record: Concentration 20 uM, ASSAY_TEST Inhibition of Bacterial Growth, detection method Resazurin, Fluorescence (ex560/em590), MEDIA CAMHB, plate type 384well, CORNING #3640, time 18 hr.

A further test has as its system Escherichia coli. The experiment in a line: Antibacterial activity against Escherichia coli ATCC 25922 (CO-ADD:GN_001); MIC in CAMBH media using NBS plates, by Resazurin F(560/590). The settings on record: Concentration 20 uM, ASSAY_TEST Inhibition of Bacterial Growth, detection method Resazurin, Fluorescence (ex560/em590), MEDIA CAMHB, plate type 384well, CORNING #3640, time 18 hr. Type of test: functional.

The next test deals with Klebsiella pneumoniae. Conditions: Concentration 20 uM; ASSAY_TEST Inhibition of Bacterial Growth; detection method Absorption (OD600); MEDIA CAMHB; plate type 384well; NBS; CORNING #3640; time 18 hr.
A further test deals with Candida albicans. The settings on record: 20 µM.
A further test deals with Cryptococcus neoformans. Conditions: Concentration 20 uM; ASSAY_TEST Inhibition of Fungal Growth; detection method Resazurin; Absorption (OD600-OD570); plate type 384well; NBS; CORNING #3640.

As for `C[C@]12CC[C@H](O)CC1=CC[C@@H]1[C@@H]2CC[C@]2(C)c3n[nH]cc3C[C@@H]12`, the Inhibition is 17.35% in the test with Staphylococcus aureus; 7.15% in the test with Acinetobacter baumannii; 13.22% with Escherichia coli; 4.71% in the test with Klebsiella pneumoniae; -0.24% in the test on Candida albicans; -13.74% in the test with Cryptococcus neoformans.
Turning to `Cc1cc2cc3n(c2nn1)N=C(Cl)CC3`, the Inhibition in the test with Staphylococcus aureus is 10.12%; in the test with Acinetobacter baumannii, 6.88%; in the test with Escherichia coli, -0.69%; in the test on Klebsiella pneumoniae it was 18.79%; in the test with Candida albicans, 2.37%; with Cryptococcus neoformans, -3.5%.
For `Clc1ccccc1-c1nc2ccccc2[nH]1`, the Inhibition is 11.4% with Staphylococcus aureus; -8.21% in the test on Acinetobacter baumannii; 9.05% in the test with Escherichia coli; 12.13% in the test on Klebsiella pneumoniae; 4.17% in the test with Candida albicans; -6.44% in the test on Cryptococcus neoformans.
For `CC(C)(C(N)=O)c1ccccc1`, the Inhibition is 17.59% with Staphylococcus aureus; -10.23% in the test with Acinetobacter baumannii; 13.36% with Escherichia coli; 17.26% with Klebsiella pneumoniae; -1.04% in the test on Candida albicans; -2.3% in the test with Cryptococcus neoformans.
On to `COc1cccc(OCC(O)CN2CCN(c3ccccc3)CC2)c1` (configuration not stated), for which the Inhibition with Staphylococcus aureus is 10.13%; with Acinetobacter baumannii it was -11.48%; in the test on Escherichia coli, -4.05%; with Klebsiella pneumoniae, 23.2%; in the test with Candida albicans, -2.19%; in the test on Cryptococcus neoformans, -13.63%.
`CCCCOc1ccc(NC(=O)Nc2nnc(C)s2)cc1`: the Inhibition in the test with Staphylococcus aureus was 12.15%; with Acinetobacter baumannii, 11.82%; in the test on Escherichia coli, 5.52%; with Klebsiella pneumoniae, 16.37%; in the test with Candida albicans, -3.65%; in the test on Cryptococcus neoformans, -3.97%.
With `COc1cc(S(N)(=O)=O)c(OC)cc1N`, the Inhibition with Staphylococcus aureus was 4.84%; in the test with Acinetobacter baumannii it was -10.8%; with Escherichia coli it was 11.54%; in the test with Klebsiella pneumoniae, 5.18%; in the test on Candida albicans, 1.19%; in the test on Cryptococcus neoformans, -0.85%.
